Common to all, as to assay: DAPPL (digital affinity profiling via proximity ligation, sequencing); 10 mM Tris-HCl pH 7.5, 50 mM NaCl, 1 mM DTT, 4% glycerol, room temperature, 30 min; GST-TFs on glutathione beads, 16-mer random dsDNA library, 0.1% formaldehyde crosslink after washing; high values mean tight binding
Details in all cases: protein: recombinant; tags: N-terminal GST; dsDNA, one strand shown

The target of one assay is T1, FLI1 (Homo sapiens, UniProt Q01543 1-452).
T1 sequence: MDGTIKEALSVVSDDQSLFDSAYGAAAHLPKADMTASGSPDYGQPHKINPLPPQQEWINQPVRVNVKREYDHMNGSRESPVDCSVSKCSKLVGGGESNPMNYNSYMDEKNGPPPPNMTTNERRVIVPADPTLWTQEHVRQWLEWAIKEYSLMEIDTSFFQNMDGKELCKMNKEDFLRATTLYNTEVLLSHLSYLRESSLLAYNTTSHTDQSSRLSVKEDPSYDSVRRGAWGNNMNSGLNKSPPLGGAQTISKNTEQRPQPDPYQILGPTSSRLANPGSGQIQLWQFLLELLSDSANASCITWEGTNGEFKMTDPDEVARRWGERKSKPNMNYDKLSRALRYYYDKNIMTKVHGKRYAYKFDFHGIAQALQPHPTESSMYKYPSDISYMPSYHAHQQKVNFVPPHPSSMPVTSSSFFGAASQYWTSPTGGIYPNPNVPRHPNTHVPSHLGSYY
Summed up: (§1)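 Human transcription factors were made in yeast as GST fusions, captured on glutathione beads and barcoded with DNA. With a tag-only sample included, the pool was incubated with 200 nmole of a random double-stranded 16-mer DNA library in Tris/NaCl/DTT/glycerol buffer at room temperature for 30 min, then crosslinked with 0.1% formaldehyde after washing, ligated by proximity, amplified and sequenced. For binding signal, each hexamer's read frequency for a factor is divided by its frequency for the tag-only sample.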

A further assay deals with T2, ELK1 (Homo sapiens, UniProt P19419 1-428).
T2 sequence: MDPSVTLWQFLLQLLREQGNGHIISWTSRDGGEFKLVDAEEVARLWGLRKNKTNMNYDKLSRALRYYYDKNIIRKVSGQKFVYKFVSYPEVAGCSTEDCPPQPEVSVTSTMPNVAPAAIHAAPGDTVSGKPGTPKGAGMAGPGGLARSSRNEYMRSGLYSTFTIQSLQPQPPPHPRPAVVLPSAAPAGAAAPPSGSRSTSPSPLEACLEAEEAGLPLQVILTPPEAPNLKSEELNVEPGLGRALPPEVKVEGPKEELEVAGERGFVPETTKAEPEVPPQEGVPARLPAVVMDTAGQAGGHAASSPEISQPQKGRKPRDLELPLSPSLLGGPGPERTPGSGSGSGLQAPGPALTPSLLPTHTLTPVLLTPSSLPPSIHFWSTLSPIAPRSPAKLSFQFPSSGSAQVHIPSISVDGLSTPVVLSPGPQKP
Summed up: as §1

Another assay deals with T3, GABPA (Homo sapiens, UniProt Q06546 1-454).
T3 sequence: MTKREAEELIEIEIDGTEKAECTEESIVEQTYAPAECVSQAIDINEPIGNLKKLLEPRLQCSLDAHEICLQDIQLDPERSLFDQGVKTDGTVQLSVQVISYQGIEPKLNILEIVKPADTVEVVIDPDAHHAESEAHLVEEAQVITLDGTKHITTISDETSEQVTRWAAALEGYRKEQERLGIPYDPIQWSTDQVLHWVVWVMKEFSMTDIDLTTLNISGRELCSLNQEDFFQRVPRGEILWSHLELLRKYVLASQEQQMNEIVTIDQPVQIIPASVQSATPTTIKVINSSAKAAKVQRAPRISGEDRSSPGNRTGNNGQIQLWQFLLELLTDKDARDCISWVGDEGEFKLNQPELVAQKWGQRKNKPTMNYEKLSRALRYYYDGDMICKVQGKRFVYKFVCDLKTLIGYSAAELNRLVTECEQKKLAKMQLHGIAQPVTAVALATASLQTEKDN
Summed up:
as §1

In the next assay the target is T4, ERG (Homo sapiens, UniProt P11308 1-479).
T4 sequence: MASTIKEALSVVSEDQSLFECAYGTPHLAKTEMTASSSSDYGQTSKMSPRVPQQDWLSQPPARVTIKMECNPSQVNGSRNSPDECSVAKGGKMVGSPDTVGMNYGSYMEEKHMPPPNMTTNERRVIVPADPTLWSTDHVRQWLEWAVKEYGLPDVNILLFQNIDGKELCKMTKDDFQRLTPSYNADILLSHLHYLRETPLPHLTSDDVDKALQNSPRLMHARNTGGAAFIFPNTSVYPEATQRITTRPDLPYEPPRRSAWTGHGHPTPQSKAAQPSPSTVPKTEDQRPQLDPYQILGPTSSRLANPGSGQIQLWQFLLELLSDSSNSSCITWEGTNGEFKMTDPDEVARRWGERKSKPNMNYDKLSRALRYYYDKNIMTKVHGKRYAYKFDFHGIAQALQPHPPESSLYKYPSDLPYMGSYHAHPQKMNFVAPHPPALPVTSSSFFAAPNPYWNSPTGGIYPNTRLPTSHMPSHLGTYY
Summed up: as §1

The next assay has as its target ELF1 (Homo sapiens, UniProt P32519 1-619). Put shortly: as §1
The next assay has as its target T5, EHF (Homo sapiens, UniProt Q9NZC4 1-300).
T5 sequence: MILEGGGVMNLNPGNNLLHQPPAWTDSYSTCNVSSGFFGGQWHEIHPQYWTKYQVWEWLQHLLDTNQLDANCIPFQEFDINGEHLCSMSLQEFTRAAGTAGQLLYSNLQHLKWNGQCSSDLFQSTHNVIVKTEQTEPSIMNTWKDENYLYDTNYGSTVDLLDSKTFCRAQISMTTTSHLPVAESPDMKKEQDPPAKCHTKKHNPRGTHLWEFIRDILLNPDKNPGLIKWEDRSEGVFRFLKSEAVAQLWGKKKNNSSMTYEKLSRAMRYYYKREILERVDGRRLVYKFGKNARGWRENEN
Summed up: as §1

The next assay deals with SPI1 (Homo sapiens, UniProt P17947 1-270). Put shortly:
as §1

The target in the next assay is SPIB (Homo sapiens, UniProt Q01892 1-262). Summed up:
as §1

For another assay, the target named is T6, ELK3 (Homo sapiens, UniProt P41970 1-407).
T6 sequence: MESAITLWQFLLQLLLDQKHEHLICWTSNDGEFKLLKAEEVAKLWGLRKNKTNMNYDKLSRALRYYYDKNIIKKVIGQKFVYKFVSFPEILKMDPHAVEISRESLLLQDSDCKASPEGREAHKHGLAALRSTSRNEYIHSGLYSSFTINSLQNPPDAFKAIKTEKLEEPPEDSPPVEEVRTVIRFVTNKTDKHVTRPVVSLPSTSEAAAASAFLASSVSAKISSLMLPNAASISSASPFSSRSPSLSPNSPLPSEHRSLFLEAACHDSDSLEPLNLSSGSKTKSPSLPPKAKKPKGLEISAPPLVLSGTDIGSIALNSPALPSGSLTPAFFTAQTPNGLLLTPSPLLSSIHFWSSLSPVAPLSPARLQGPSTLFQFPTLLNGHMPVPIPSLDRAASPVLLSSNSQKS
Put shortly: as §1

These results are taken from publication PMC7862700, “An all-to-all approach to the identification of sequence-specific readers for epigenetic DNA modifications on cytosine”.

Sequence of ELF1 (P32519 whole entry): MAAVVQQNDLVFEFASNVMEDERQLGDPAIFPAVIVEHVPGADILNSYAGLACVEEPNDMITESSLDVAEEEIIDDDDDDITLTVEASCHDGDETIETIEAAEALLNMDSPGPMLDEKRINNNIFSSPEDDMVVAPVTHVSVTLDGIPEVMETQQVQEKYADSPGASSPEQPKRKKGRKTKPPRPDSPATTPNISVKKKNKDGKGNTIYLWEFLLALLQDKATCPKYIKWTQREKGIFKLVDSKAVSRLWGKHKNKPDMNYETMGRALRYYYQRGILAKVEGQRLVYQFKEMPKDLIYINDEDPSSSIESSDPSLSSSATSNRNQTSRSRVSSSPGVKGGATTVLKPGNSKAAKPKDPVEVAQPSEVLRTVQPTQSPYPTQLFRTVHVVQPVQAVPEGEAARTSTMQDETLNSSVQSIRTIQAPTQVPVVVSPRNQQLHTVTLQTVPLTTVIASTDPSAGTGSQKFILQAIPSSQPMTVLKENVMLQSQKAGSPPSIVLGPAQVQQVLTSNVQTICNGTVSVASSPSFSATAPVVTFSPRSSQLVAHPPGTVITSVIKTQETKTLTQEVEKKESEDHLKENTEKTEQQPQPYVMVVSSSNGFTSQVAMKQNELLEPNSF
Sequence of SPIB (Q01892 whole entry): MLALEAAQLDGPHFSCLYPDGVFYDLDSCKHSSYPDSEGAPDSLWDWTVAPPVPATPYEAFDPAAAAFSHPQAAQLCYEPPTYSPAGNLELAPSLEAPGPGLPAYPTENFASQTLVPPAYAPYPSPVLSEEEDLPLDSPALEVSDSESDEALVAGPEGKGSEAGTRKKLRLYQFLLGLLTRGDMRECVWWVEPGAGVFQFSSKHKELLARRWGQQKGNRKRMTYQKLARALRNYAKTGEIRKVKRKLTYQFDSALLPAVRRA

In the case of CACATT, the binding signal is 1.3 fold enrichment (6-mer frequency, TF over GST control) in the assay with FLI1; 1.16 fold enrichment (6-mer frequency, TF over GST control) in the assay with ELK1; 1.2 fold enrichment (6-mer frequency, TF over GST control) with GABPA; 1.15 fold enrichment (6-mer frequency, TF over GST control) with ERG; 1.21 fold enrichment (6-mer frequency, TF over GST control) with ELF1; 1.23 fold enrichment (6-mer frequency, TF over GST control) with EHF. The binding signal is 1.14 fold enrichment (6-mer frequency, TF over GST control) with SPI1; 1.12 fold enrichment (6-mer frequency, TF over GST control) with SPIB; 1.13 fold enrichment (6-mer frequency, TF over GST control) in the assay with ELK3.

As for TTCGAT, the binding signal with FLI1 is 1.32 fold enrichment (6-mer frequency, TF over GST control); with ELK1, 1.23 fold enrichment (6-mer frequency, TF over GST control); with GABPA, 1.22 fold enrichment (6-mer frequency, TF over GST control); in the assay with ERG it was 1.43 fold enrichment (6-mer frequency, TF over GST control); in the assay with ELF1, 1.41 fold enrichment (6-mer frequency, TF over GST control); with EHF it was 1.38 fold enrichment (6-mer frequency, TF over GST control). Also, the binding signal in the assay with SPI1 was 1.29 fold enrichment (6-mer frequency, TF over GST control); with SPIB, 1.24 fold enrichment (6-mer frequency, TF over GST control); with ELK3, 1.32 fold enrichment (6-mer frequency, TF over GST control).

For CCATCT, the binding signal in the assay with FLI1 is 1.3 fold enrichment (6-mer frequency, TF over GST control); with ELK1, 1.44 fold enrichment (6-mer frequency, TF over GST control); with GABPA it was 1.32 fold enrichment (6-mer frequency, TF over GST control); with ERG, 1.26 fold enrichment (6-mer frequency, TF over GST control); with ELF1, 1.38 fold enrichment (6-mer frequency, TF over GST control); with EHF it was 1.33 fold enrichment (6-mer frequency, TF over GST control). Further, the binding signal in the assay with SPI1 is 1.21 fold enrichment (6-mer frequency, TF over GST control); in the assay with SPIB, 1.28 fold enrichment (6-mer frequency, TF over GST control); with ELK3, 1.28 fold enrichment (6-mer frequency, TF over GST control).

As for CCCATC, the binding signal is 1.19 fold enrichment (6-mer frequency, TF over GST control) with FLI1; 1.18 fold enrichment (6-mer frequency, TF over GST control) with ELK1; 1.17 fold enrichment (6-mer frequency, TF over GST control) with GABPA; 1.11 fold enrichment (6-mer frequency, TF over GST control) with ERG; 1.12 fold enrichment (6-mer frequency, TF over GST control) with ELF1; 1.17 fold enrichment (6-mer frequency, TF over GST control) in the assay with EHF. Further, the binding signal was 1.11 fold enrichment (6-mer frequency, TF over GST control) with SPI1; 1.18 fold enrichment (6-mer frequency, TF over GST control) with SPIB; 1.21 fold enrichment (6-mer frequency, TF over GST control) with ELK3.

Take AAGCTG: the binding signal with FLI1 is 1.21 fold enrichment (6-mer frequency, TF over GST control); in the assay with ELK1 it was 1.24 fold enrichment (6-mer frequency, TF over GST control); in the assay with GABPA it was 1.16 fold enrichment (6-mer frequency, TF over GST control); with ERG, 1.13 fold enrichment (6-mer frequency, TF over GST control); in the assay with ELF1, 1.16 fold enrichment (6-mer frequency, TF over GST control); in the assay with EHF, 1.08 fold enrichment (6-mer frequency, TF over GST control). For the same sequence, the binding signal with SPI1 was 1.03 fold enrichment (6-mer frequency, TF over GST control); in the assay with SPIB, 1.14 fold enrichment (6-mer frequency, TF over GST control); with ELK3, 1.08 fold enrichment (6-mer frequency, TF over GST control).

Turning to TCTAAC, the binding signal was 1.18 fold enrichment (6-mer frequency, TF over GST control) with FLI1; 1.28 fold enrichment (6-mer frequency, TF over GST control) with ELK1; 1.16 fold enrichment (6-mer frequency, TF over GST control) in the assay with GABPA; 1.22 fold enrichment (6-mer frequency, TF over GST control) with ERG; 1.21 fold enrichment (6-mer frequency, TF over GST control) with ELF1; 1.16 fold enrichment (6-mer frequency, TF over GST control) in the assay with EHF. Further, the binding signal with SPI1 is 1.13 fold enrichment (6-mer frequency, TF over GST control); with SPIB, 1.19 fold enrichment (6-mer frequency, TF over GST control); with ELK3, 1.16 fold enrichment (6-mer frequency, TF over GST control).

As for TGCATC, the binding signal was 1.35 fold enrichment (6-mer frequency, TF over GST control) in the assay with FLI1; 1.42 fold enrichment (6-mer frequency, TF over GST control) with ELK1; 1.38 fold enrichment (6-mer frequency, TF over GST control) in the assay with GABPA; 1.43 fold enrichment (6-mer frequency, TF over GST control) in the assay with ERG; 1.31 fold enrichment (6-mer frequency, TF over GST control) with ELF1; 1.33 fold enrichment (6-mer frequency, TF over GST control) with EHF. Further, the binding signal in the assay with SPI1 is 1.42 fold enrichment (6-mer frequency, TF over GST control); with SPIB, 1.35 fold enrichment (6-mer frequency, TF over GST control); in the assay with ELK3, 1.44 fold enrichment (6-mer frequency, TF over GST control).

On to AAGTAG, for which the binding signal was 1.12 fold enrichment (6-mer frequency, TF over GST control) in the assay with FLI1; 1.21 fold enrichment (6-mer frequency, TF over GST control) in the assay with ELK1; 1.2 fold enrichment (6-mer frequency, TF over GST control) in the assay with GABPA; 1.24 fold enrichment (6-mer frequency, TF over GST control) in the assay with ERG; 1.15 fold enrichment (6-mer frequency, TF over GST control) with ELF1; 1.23 fold enrichment (6-mer frequency, TF over GST control) in the assay with EHF. In addition, the binding signal in the assay with SPI1 was 1.35 fold enrichment (6-mer frequency, TF over GST control); with SPIB, 1.13 fold enrichment (6-mer frequency, TF over GST control); with ELK3, 1.26 fold enrichment (6-mer frequency, TF over GST control).
